Measurements from PMC4336329 (PLoS ONE, 2015).
Screen size: about 310,000 compounds; about 14,000 (4.5%) showed an effect of 50% or more. Effects have a minus sign here. The list comes from a sample in which strong results are over-represented; it also holds similar structures and randomly drawn compounds.

Target: human ether-à-go-go-related gene (hERG) potassium channel (human, UniProt Q12809)
Assay: primary screen, population patch clamp on CHO cells stably expressing hERG; higher = less effect of the substance
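Also: peak tail current of the secondary pulse compared with the same well before compound.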

human ether-à-go-go-related gene (hERG) potassium channel, sequence (Q12809 whole entry, looked up): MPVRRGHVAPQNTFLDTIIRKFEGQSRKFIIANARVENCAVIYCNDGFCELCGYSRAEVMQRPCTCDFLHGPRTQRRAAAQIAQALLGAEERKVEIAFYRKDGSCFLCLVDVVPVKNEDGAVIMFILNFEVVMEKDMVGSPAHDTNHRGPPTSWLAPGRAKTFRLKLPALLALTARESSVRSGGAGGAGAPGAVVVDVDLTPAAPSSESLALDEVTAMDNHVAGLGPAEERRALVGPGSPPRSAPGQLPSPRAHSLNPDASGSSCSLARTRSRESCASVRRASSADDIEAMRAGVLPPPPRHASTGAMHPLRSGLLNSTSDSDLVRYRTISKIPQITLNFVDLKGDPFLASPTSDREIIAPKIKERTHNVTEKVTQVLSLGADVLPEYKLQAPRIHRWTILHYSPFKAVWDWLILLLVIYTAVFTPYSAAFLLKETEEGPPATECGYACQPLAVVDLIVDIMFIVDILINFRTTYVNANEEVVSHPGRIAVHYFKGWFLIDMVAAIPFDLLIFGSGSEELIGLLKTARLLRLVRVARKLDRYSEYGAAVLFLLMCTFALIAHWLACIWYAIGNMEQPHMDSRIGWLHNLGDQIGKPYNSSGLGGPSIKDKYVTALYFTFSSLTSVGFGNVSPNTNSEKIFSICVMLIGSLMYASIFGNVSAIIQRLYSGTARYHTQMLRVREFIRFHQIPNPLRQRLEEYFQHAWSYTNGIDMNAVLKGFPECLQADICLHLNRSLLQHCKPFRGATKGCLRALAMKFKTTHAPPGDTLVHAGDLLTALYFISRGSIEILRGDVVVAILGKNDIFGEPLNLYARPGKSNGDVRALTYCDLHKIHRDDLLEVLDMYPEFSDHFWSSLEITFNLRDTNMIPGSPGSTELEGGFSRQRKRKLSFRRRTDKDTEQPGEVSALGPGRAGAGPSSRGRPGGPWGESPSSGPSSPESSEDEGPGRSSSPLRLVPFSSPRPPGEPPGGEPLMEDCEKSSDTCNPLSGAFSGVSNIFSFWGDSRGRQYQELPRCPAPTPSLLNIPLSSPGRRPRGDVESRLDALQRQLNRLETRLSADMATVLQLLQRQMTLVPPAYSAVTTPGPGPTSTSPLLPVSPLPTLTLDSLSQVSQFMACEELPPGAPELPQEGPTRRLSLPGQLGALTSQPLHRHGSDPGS

SMILES | hERG current change (%, negative = inhibition) at 10uM
COc1ccc(C2CC(=O)c3cc(OC)c(OC)cc32)cc1OC (stereo not shown) | 20.7%
O=C(CNC(=O)c1ccc(S(=O)(=O)N2CCCC2)cc1)N/N=C/c1c(Cl)cccc1Cl | 6.64%
CSc1ccc(CN(C)CC(=O)NC(C)c2ccccc2)cc1 (stereo not shown) | -83.9%
CCOC(=O)CCN(c1ccccc1)S(=O)(=O)c1ccc(-c2ccc(=O)[nH]n2)s1 | -29.3%
O=C(Nc1cccc(Cl)c1)c1ccc(NCC2CCCO2)c([N+](=O)[O-])c1 (stereo not shown) | -2.53%
O=C(CC1C(=O)NCCN1CC(c1ccccc1)c1ccccc1)NCC1CCOCC1 (stereo not shown) | 6.24%
O=C(C1=C[C@@H](c2ccc(Br)cc2)C[C@@H](OCCCCO)O1)N1CCOCC1 | -15.7%
CCc1ccccc1NC(=O)CN(C)S(=O)(=O)c1ccc(-c2ccc(=O)[nH]n2)s1 | -74.8%
Cc1ccc(CNC(=O)c2ccc(N3CCC4(CC3)CC(c3ccccc3)=NO4)c(NC(=O)c3ccco3)c2)cc1 | 6.09%
CN(C/C=C/c1ccccc1[N+](=O)[O-])Cc1ccccc1 | -46%
O=C(NCC(c1ccco1)N1CCCC1)c1cccc(NS(=O)(=O)c2ccccc2)c1 (stereo not shown) | -5.9%
CN(C)CCCN1C(=O)c2cccc3c([N+](=O)[O-])ccc(c23)C1=O | -27.7%
Cc1ccnc(NC(=O)c2ccc(Cl)c(S(=O)(=O)N3CCCC3)c2)c1 | -15.7%
O=C(CSc1ncn(-c2ccccc2)n1)c1cccs1 | -3.5%
COc1ccc(CCNC(=O)COC(=O)c2cnc(C)cn2)cc1 | 11.3%
COc1ccc2cc(-c3[nH]ncc3CNCCn3nc(C)cc3C)ccc2c1 | -63.2%
O=C1CCCCC1Sc1nnc(Nc2ccccc2)s1 (stereo not shown) | -7.47%
COC(=O)C1=C(c2ccc(OC)c(OC)c2)C[C@@H]2CC[C@H]1N2C(=O)NCCOc1ccccc1Cl | -12.7%
CC1=C(C(=O)Nc2ccccc2)C(c2cccs2)NC(=O)N1 (stereo not shown) | 15.6%
O=C(NCCN1CCN(Cc2ccc([N+](=O)[O-])cc2)CC1)C(=O)Nc1ccccc1 | -64.3%
Cc1ccc(CN2CC(C(=O)N(Cc3nnc(-c4ccccc4Cl)o3)C3CC3)CC2=O)cc1 (stereo not shown) | -45.2%
CSc1nc(C(=O)N2CCc3c([nH]c4ccccc34)C2c2ccccn2)cs1 (stereo not shown) | -4.85%

SMILES | hERG current change (%, negative = inhibition) at 10uM
O=C(NC1CCCC1)C(c1ccncc1)N(Cc1ccco1)C(=O)c1ccc(-c2ccccc2)[nH]1 (stereo not shown) | 1.38%
COc1ccccc1NC(=O)c1ccc(NC(=O)CN2CCN(C(=O)c3ccco3)CC2)cc1 | -72.9%
O=C(CSc1nnc(-c2ccco2)n1Cc1ccccc1)c1ccccc1 | -18.4%
CCc1c(C)nc2ncnn2c1Nc1ccc(C)cc1 | -5.65%
COc1ccc(S(=O)(=O)Nc2ccc(-n3cnnn3)cc2)cc1[N+](=O)[O-] | 0.00208%
CC(C)Oc1ccc(C(=O)NC2CCN(Cc3ccccc3)CC2)cc1 | -60.8%
CCN1CCN(C(=O)C2CCN(S(=O)(=O)c3ccc4c(c3)NC(=O)C(C)S4)CC2)CC1 (stereo not shown) | 14.1%
CCOc1ccc(CC(=NCCc2ccccc2)C2=C(O)CC(C)(C)CC2=O)cc1OCC | -21.3%
CCCNS(=O)(=O)c1ccc(OCC(=O)N2CCN(Cc3ccc4c(c3)OCO4)CC2)cc1 | -32%
O=C(COc1ccc(Cl)cc1)N1CCCCCCC1 | -12.2%
CCOC(=O)N1CCC(N2C(=O)c3ccccc3C2Nc2ccc(S(=O)(=O)N3CCOCC3)cc2)CC1 (stereo not shown) | -16.7%
COc1ccc(N2C(=O)CC(N3CCCC4CCCCC43)C2=O)cc1 (stereo not shown) | 1.28%
COc1ccc(C(=O)Nc2ccc(Cl)cc2C(=O)NCc2ccco2)cc1 | -0.702%
O=[N+]([O-])c1ccc(S(=O)(=O)NCCCc2ccccc2)cc1 | -64.6%
CC(C)(C)C(=O)Cn1ncc(N2CCOCC2)c(Br)c1=O | -0.203%
COc1ccc(Cl)cc1NC(=O)CCCNC(=O)c1ccc(Cl)cc1 | -4.84%
CC(C)(C)OC(=O)N1CCC(CC2CC(c3ccc(Cl)cc3)=NO2)(C(=O)NCC2CCCCC2)CC1 (stereo not shown) | -19.5%
CCN1CC(CN(C)Cc2cn(-c3ccc(C)cc3)nc2-c2cccc(C)c2)CC1=O (stereo not shown) | -60.5%
O=C(CCCN1C(=O)c2cccnc2Oc2ccc(Cl)cc21)N1CCCCC1 | -9.27%
COc1cccc(-c2csc(/C(C#N)=C/Nc3cc4oc5ccccc5c4cc3OC)n2)c1 | 12.8%
COc1cccc(C(=O)NNC(=O)C2CCCO2)c1 (stereo not shown) | 15.3%
O=C(N/N=C\c1cccnc1)C1c2ccccc2Oc2ccccc21 | 0.415%

SMILES | hERG current change (%, negative = inhibition) at 10uM
Cc1nonc1NC(=O)CSc1nnc(-c2ccoc2C)n1C | 4.89%
CC1CCN(S(=O)(=O)c2cc(F)ccc2CN2C(=O)c3cccnc3C2=O)CC1 | -60.4%
COc1cc(C(=O)O/N=C(\N)c2ccc([N+](=O)[O-])cc2)cc(OC)c1OC | -45.2%
Cc1c(C(=O)N2CCCCC2)c(S(=O)(=O)N2CCC(C)CC2)c(C)n1C | 3.48%
O=C(CNC(=O)OCc1ccccc1)NC1CCCCCCC1 | -2.67%
CCn1c(NC(=O)c2ccccc2)nc2ccccc21 | 4.47%
Cc1nn(CC(=O)Nc2cc(S(=O)(=O)N(C)C)ccc2Cl)c(C)c1[N+](=O)[O-] | -20.9%
O=C(O)c1cccc(N2C(=O)c3cccc(Oc4ccc(Cl)cc4)c3C2=O)c1 | 16.2%
O=S(=O)(NCCc1ccncc1)c1ccccc1 | 4.04%
COc1ccc(S(=O)(=O)NCC2CCCN(Cc3cccnc3)C2)cc1 (stereo not shown) | -47.7%
CN(CC1CCCN(CCc2ccc(Cl)cc2)C1)C(=O)c1ccc2nc[nH]c2c1 (stereo not shown) | -34.1%
CC1CC(=O)N(CC(=O)Nc2cccc(F)c2)c2ccccc2S1(=O)=O (stereo not shown) | -4.3%
O=S(=O)(NC1CCCCC1N1CCN(c2ccc(F)cc2)CC1)c1ccccc1 (stereo not shown) | -7.05%
CCOC(=O)c1nc2cc3n(c(C)c-2c1C)C(C)C(C)=C3C.Cl (stereo not shown) | -42.8%
O=C(Cn1c(SCC(=O)N2CCCc3ccccc32)nc2ccccc21)N1CCCC1 | -13.2%
CCNC(=O)c1cc2c(=O)n3cccc(C)c3nc2n(CCc2ccccc2)c1=N | -80.3%
CCCCN1CCc2c(c3ccccc3n2Cc2ccccc2)C1 | -72.9%
Cl.OCCNCc1cc(Br)ccc1OCc1ccccc1Cl | -74.9%
N/C(=N\OC(=O)c1ccccc1)c1ccccn1 | 12.9%
COc1ccc(N2CCN(C(=O)c3ccc4c(c3)[nH]c(=S)n3c5ccccc5nc43)CC2)cc1 | 16.7%
CC1CCCCC1NC(=O)COc1ncnc2sccc12 (stereo not shown) | 3.61%
CCN(C(=O)c1cc2c(=O)n3cccc(C)c3nc2n1CCCOC)C1CCCCC1 | -44.1%

SMILES | hERG current change (%, negative = inhibition) at 10uM
CCOC(=O)C1(CCCc2ccccc2)CCN(C(=O)CCOC)CC1 | -46.8%
COc1cccc(CN(C)CC(=O)NCc2ccc(F)cc2)c1OC | 6.98%
Cc1cc(/C=N/n2cnnc2)c(C)n1-c1ccccc1 | -4.02%
COc1ccc(CNc2nc3ccccc3n2Cc2ccccc2)cc1OC | -44.7%
O=C(Cn1c2ccc(F)cc2c2nc3n(c(=O)c21)CCS3)Nc1ccccc1C(F)(F)F | 15.6%
CCOc1ccc(/C=N/NC(=O)CN2CCCCCCC2)cc1 | -63%
COc1cccc(C(=O)CSc2nnnn2C)c1 | 4.88%
Cc1sc(NC(=O)c2ccccc2)c(C(c2ccc(Cl)cc2)N2CCN(CCO)CC2)c1C (stereo not shown) | -4.47%
CCSc1nnc(NC(=O)CSc2nccn2-c2cc(C)cc(C)c2)s1 | -2.92%
CCOc1ccc(C(=O)NC2CC(=O)N(c3ccc4c(c3)OCCO4)C2)cc1 (stereo not shown) | -10.1%
CC(=O)n1cc(/C=C2/N=C(c3ccccc3)OC2=O)c2ccccc21 | 7.37%
Cc1ccc(NC(=O)CSCC(=O)N2CCN(Cc3ccc4c(c3)OCO4)CC2)cc1 | -25.9%
Cc1ccc(F)cc1NC(=O)c1ccc(NS(=O)(=O)c2ccc(Br)s2)cc1 | -70%
O=C(CN1CCN(CCO)CC1)Nc1ccc(Cl)cc1C(=O)c1ccccc1 | -72.8%
O=C(NCC1CCN(C(=O)c2ccc([N+](=O)[O-])cc2)CC1)c1ccc([N+](=O)[O-])cc1 | -71.3%
CCCC(=O)Nc1ccc2c(c1)nc(CN1CCN(C(=O)OCC)CC1)n2CC | 9.54%
CCOCCCNC(=O)C(c1ccc(Cl)cc1)N1CCN(C(=O)c2ccco2)CC1 (stereo not shown) | -0.366%
COc1ccc(CCNC(=O)c2cnc3n(c2=O)CCS3)cc1OC | -5.87%
Cc1ccc(OCCNC(=O)CCNS(=O)(=O)c2ccc(Br)cc2)cc1 | 15.7%
Cl.N#CC(c1ccccc1)C1CCN(Cc2ccccc2)CC1 (stereo not shown) | -50.9%
CCCCN(CCCC)Cc1cc2ccccc2c2c1COC2 | -54.6%
CCCn1c(NCc2ccccc2NS(=O)(=O)c2ccc(C)cc2)nc2ccccc21 | 6.84%
